This is part of a sample that, as a whole, favours compounds with a hit. Of some 83,000 tested, about 20% had one in any assay.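 Cell lines were cultured in 96-well plates, exposed to a single compound concentration, and assessed for percent growth 48 hours later.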 Calls of active or inactive are those of the source. The calls were made as follows: active = growth percent below 10; inactive = the rest.
Columns and labels:
Assay in all cases: NCI-60 one-dose screen, 48 h (100 = growth as untreated, 0 = no growth, -100 = all killed)
Details in all cases: 10 µM unless noted
DU-145 prostate = test system: DU-145 prostate
K-562 leukemia = test system: K-562 leukemia
MALME-3M melanoma = test system: MALME-3M melanoma
MDA-MB-231 breast = test system: MDA-MB-231 breast
RXF 393 renal = test system: RXF 393 renal
SF-268 CNS = test system: SF-268 CNS
SF-295 CNS = test system: SF-295 CNS
SF-539 CNS = test system: SF-539 CNS
UACC-257 melanoma = test system: UACC-257 melanoma
M14 melanoma = test system: M14 melanoma
HCT-15 colon = test system: HCT-15 colon
HT29 colon = test system: HT29 colon
SNB-75 CNS = test system: SNB-75 CNS
SNB-19 CNS = test system: SNB-19 CNS
U251 CNS = test system: U251 CNS
PC-3 prostate = test system: PC-3 prostate
SK-MEL-5 melanoma = test system: SK-MEL-5 melanoma
UACC-62 melanoma = test system: UACC-62 melanoma
LOX IMVI melanoma = test system: LOX IMVI melanoma
SK-MEL-28 melanoma = test system: SK-MEL-28 melanoma

Measured: growth

COc1cccc(-c2nn(-c3ccccc3)cc2-c2ccnc(NCCCNC(=O)Nc3ccc(Cl)c(Cl)c3)c2)c1
inactive: DU-145 prostate 22.1% | SF-268 CNS 13.9% | SNB-75 CNS 25.4% | SNB-19 CNS 27.7%
active: K-562 leukemia -13.6% | MALME-3M melanoma -27.1% | MDA-MB-231 breast -37.2% | RXF 393 renal 9.74% | SF-295 CNS -4.97% | SF-539 CNS 1.74% | UACC-257 melanoma -29.6% | M14 melanoma -52% | HCT-15 colon 6.61% | HT29 colon -36.4% | U251 CNS -15.5% | PC-3 prostate 6.51% | SK-MEL-5 melanoma -26.4% | UACC-62 melanoma -29.7% | LOX IMVI melanoma -92.1% | SK-MEL-28 melanoma -29.2%

C=C(C)[C@@H]1CC[C@]2(C(=O)NC3CCCCC3)CC[C@]3(C)[C@H](CC[C@@H]4[C@@]5(C)CCCNC(C)(C)[C@@H]5CC[C@]43C)[C@@H]12
active: K-562 leukemia -8.4% | MALME-3M melanoma -6.88% | UACC-257 melanoma -9.57% | M14 melanoma -52.3% | HCT-15 colon -26.8% | HT29 colon 2.51% | SK-MEL-5 melanoma 6.77% | LOX IMVI melanoma -91.8%
inactive: DU-145 prostate 59% | MDA-MB-231 breast 52.7% | RXF 393 renal 56.6% | SF-268 CNS 78.4% | SF-295 CNS 96.9% | SF-539 CNS 63.4% | SNB-75 CNS 93.9% | SNB-19 CNS 84.3% | U251 CNS 14.9% | PC-3 prostate 49.7% | UACC-62 melanoma 11.7% | SK-MEL-28 melanoma 56.6%

CS(=O)c1cccc(-c2ccc3nc(N)n(-c4ccc(C(F)(F)F)cc4)c(=O)c3c2)c1 (stereo not given)
inactive: DU-145 prostate 103% | K-562 leukemia 96.2% | MALME-3M melanoma 78.6% | MDA-MB-231 breast 90.5% | RXF 393 renal 92.5% | SF-268 CNS 89.1% | SF-295 CNS 92.1% | SF-539 CNS 91.7% | UACC-257 melanoma 101% | M14 melanoma 99.5% | HCT-15 colon 105% | HT29 colon 99.8% | SNB-75 CNS 114% | SNB-19 CNS 91.7% | U251 CNS 88.9% | PC-3 prostate 83.5% | SK-MEL-5 melanoma 87.8% | UACC-62 melanoma 95% | LOX IMVI melanoma 88.1% | SK-MEL-28 melanoma 114%

CN1C(=O)N(C)C2C1NN=c1s/c(=C\c3ccccc3)c(=O)n12 (stereo not given)
inactive: DU-145 prostate 55% | K-562 leukemia 20.3% | MALME-3M melanoma 51.3% | MDA-MB-231 breast 68.9% | RXF 393 renal 54.7% | SF-268 CNS 57.8% | SF-295 CNS 34% | SF-539 CNS 45.1% | UACC-257 melanoma 54% | M14 melanoma 31% | HCT-15 colon 27.1% | HT29 colon 77.8% | SNB-75 CNS 11.5% | SNB-19 CNS 45.4% | U251 CNS 42.1% | PC-3 prostate 28.2% | SK-MEL-5 melanoma 41% | UACC-62 melanoma 42.2% | LOX IMVI melanoma 44.6% | SK-MEL-28 melanoma 63.2%

Clc1cccc(Cl)c1/C=C/c1cc(/C=C/c2c(Cl)cccc2Cl)[nH]n1
active: RXF 393 renal 6.46% | SF-539 CNS -43.7% | M14 melanoma 5.51%
inactive: DU-145 prostate 17% | K-562 leukemia 12% | MALME-3M melanoma 60.1% | MDA-MB-231 breast 13.1% | SF-268 CNS 53.2% | SF-295 CNS 20.9% | UACC-257 melanoma 58.6% | HCT-15 colon 27.7% | HT29 colon 10.7% | SNB-75 CNS 11% | SNB-19 CNS 25.9% | U251 CNS 20.3% | PC-3 prostate 30.8% | SK-MEL-5 melanoma 22.9% | UACC-62 melanoma 38.8% | LOX IMVI melanoma 46.3% | SK-MEL-28 melanoma 46.2%

COc1c(CCC[P+](c2ccccc2)(c2ccccc2)c2ccccc2)cc2c(c1OC)OCO2
inactive: DU-145 prostate 23.5% | K-562 leukemia 12.3% | RXF 393 renal 29% | SF-268 CNS 15.4% | SF-295 CNS 20.8% | SF-539 CNS 20.2% | M14 melanoma 12.2% | HCT-15 colon 92.3% | HT29 colon 38.2% | LOX IMVI melanoma 15.9% | SK-MEL-28 melanoma 25.1%
active: MALME-3M melanoma 9.97% | MDA-MB-231 breast -8.84% | UACC-257 melanoma -3.96% | SNB-75 CNS -3.69% | SNB-19 CNS 9.64% | U251 CNS 7.32% | PC-3 prostate -0.165% | SK-MEL-5 melanoma -68.6% | UACC-62 melanoma -3.8%

COc1ccc2c(c1)C(=O)/C(=C/c1ccc(OCC(=O)Nc3nccs3)cc1)O2
inactive: MDA-MB-231 breast 46.2% | RXF 393 renal 31.8% | SF-295 CNS 57.5% | UACC-257 melanoma 84.9% | M14 melanoma 37.3% | HCT-15 colon 76.2% | SNB-19 CNS 78.6% | SK-MEL-5 melanoma 100% | UACC-62 melanoma 74.2% | SK-MEL-28 melanoma 103%
active: DU-145 prostate -37.4% | K-562 leukemia -27.3% | MALME-3M melanoma -42.2% | SF-268 CNS -68.5% | SF-539 CNS -85% | HT29 colon 3.69% | SNB-75 CNS -90.7% | U251 CNS 4.62% | PC-3 prostate -62% | LOX IMVI melanoma -58.2%

COc1ccc2c(c1)CCCN2c1c2ccccc2nc2ccccc12
inactive: MALME-3M melanoma 55.3% | RXF 393 renal 27.1% | SF-268 CNS 33.7% | UACC-257 melanoma 71.2% | HCT-15 colon 12.5% | SNB-19 CNS 34.6% | U251 CNS 14.1% | PC-3 prostate 15.9% | LOX IMVI melanoma 12.2% | SK-MEL-28 melanoma 47%
active: DU-145 prostate 5.71% | K-562 leukemia 9.39% | MDA-MB-231 breast 6.06% | SF-295 CNS 8.45% | SF-539 CNS -26.4% | M14 melanoma 3.64% | HT29 colon 8.43% | SNB-75 CNS 0.187% | SK-MEL-5 melanoma 2.04% | UACC-62 melanoma 5.34%

From PubChem BioAssay (NCI)
